# From PubChem BioAssay
# Active and inactive are the calls of the source. Rule as the data show it: active = inhibition above about 31%; inactive = the rest.
# Test: MRP1 drug-resistance reversers in H69AR cells – cell-based, doxorubicin co-treatment, pilot screen (AID 601)
# Details: H69AR cells, CellTiter-Glo, 72 h; compound alone cytotoxicity; at 10 µM
row,SMILES,viability [%]
1,O=C(O)c1[nH]nc2c1COc1ccccc1-2,100
2,O=C(Nc1ccc(Cl)cc1C(=O)Nc1ccncc1)c1ccco1,41.3
3,CCNC(=O)CC(=O)Nc1ccccc1C(=O)O,103
4,COCCOC(=O)c1[nH]c2c(c1C)C(=O)CC(c1ccc(N(C)C)cc1)C2 (stereo not given),83.5
5,CCOC(=O)c1ccccc1NC(=O)N1CCn2c(C)ccc2C1CC (stereo not given),84.8
6,COc1ccc2[nH]c(=O)c(CN(C(=O)c3cccnc3)c3ccccc3OC)cc2c1,89.1
7,CC(=O)Nc1ccc(S(=O)(=O)Nc2nc3n(n2)C(c2ccccc2)CC(=O)N3)cc1 (stereo not given),107
8,CCOC(=O)CC1=C(C(=O)OCC)C(c2ccc(C)o2)C(C#N)=C(N)O1 (stereo not given),85.6
9,COc1ccc(S(=O)(=O)N2CCOCC2)cc1C(=O)Nc1cc(C)on1,93.9
10,COC(=O)c1ccccc1NC(=O)C1CC(=O)N(c2ccccc2)C1 (stereo not given),102
11,Cn1c(SCC(N)=O)nnc1C1CCN(S(=O)(=O)c2ccccc2C(F)(F)F)CC1,104
12,C=CCc1cc(OC)ccc1OCC(O)CN1CCN(c2ccc(OC)cc2)CC1 (stereo not given),99.6
13,O=C(Nc1nnc(COc2ccc(F)cc2)s1)c1cccs1,106
14,CC(C)(C)n1nnnc1CN1CCC(NC(=O)NC2CCCCC2)CC1,106
15,C=CCn1c(Cc2cccs2)nnc1SCC(=O)Nc1ccc(OC)c(OC)c1,85.3
16,CC(C)(C)c1cc(C(=S)N2CCN(CCO)CC2)cc(C(C)(C)C)c1O,96.2
17,COc1cccc(-c2nnc3sc(-c4ccc(C)cc4)nn23)c1,17.3
18,O=C(CSc1ncn[nH]1)c1ccco1,94.7
19,Cc1ccccc1C(=O)Nc1c(C(=O)N2CCCC2)cnn1-c1ccccc1,91.9
20,CCCS(=O)(=O)Nc1c(C(=O)O)[nH]c2ccccc12,94.5

row,SMILES,viability [%]
1,CCOC(=O)Nc1sc(=S)n(C)c1C,98
2,CC1(C)C(=O)Nc2ccccc2N1C(=O)COC(=O)Cn1cnc2ccccc2c1=O,96.3
3,O=C(CNC(=O)c1ccccc1C(=O)O)c1ccccc1,90
4,Cc1ccc(F)cc1NC(=O)Cc1nn(C)c(=O)c2ccccc12,93.4
5,CCN1CCN(C(=O)c2ccc3c(=O)n(C4CCCC4)c(=S)[nH]c3c2)CC1,84.7
6,O=C(NC1CCS(=O)(=O)C1)N1CCCCC1 (stereo not given),89.6
7,COc1ccc(NC(=O)CCCN2C(=O)C3C4C=CC(C4)C3C2=O)c(OC)c1 (stereo not given),102
8,COc1ccc(S(=O)(=O)N(C)c2ccc(C(=O)N3CCOCC3)cc2)cc1,95.2
9,Cc1cccc(NC(=O)Cn2c(=O)n(C)c3ccccc32)c1,102
10,CC1(C)Cc2c(sc3ncnc(N)c23)CO1,95.6
11,Cn1c(=O)c(-c2ccccc2)nn2c3ccccc3nc12,90.8
12,COc1cccc(NC(=O)NC2(C(F)(F)F)Oc3ccccc3O2)c1,30.7
13,COc1ccc2nc3oc(C(=O)NC4CCN(Cc5ccccc5)CC4)cc3cc2c1,82.6
14,Cc1ccc(S(=O)(=O)N2CCN(C(=O)CN3C(=O)NC4(CCOc5ccccc54)C3=O)CC2)cc1 (stereo not given),101
15,O=S(=O)(c1cccc2nsnc12)N1CCN(c2ncccn2)CC1,86.9
16,Cc1ccc(C(=O)N2CCCC(c3nc4c(nnn4Cc4ccccc4)c(=O)[nH]3)C2)cc1 (stereo not given),83.4
17,O=C(C1CCN(S(=O)(=O)Cc2ccccc2)CC1)N1CCN(c2ncccn2)CC1,112
18,CCOc1ncccc1C(=O)OCC(=O)Nc1ncc(C(F)(F)F)cc1Cl,93.8
19,O=C(Cn1ccc2ccccc2c1=O)Nc1ccc2c(c1)OCO2,107
20,Cn1nnnc1SCC(=O)NCc1ccco1,95.8

# Test: yeast transport mutant growth inhibition pilot in 384-well plates, post-Golgi transport modulator project (AID 636)
# Details: absorbance 615 nm, about 18 h, stronger effect = higher value
row,SMILES,inhibition
1,O=C(O)c1[nH]nc2c1COc1ccccc1-2,-0.92% (inactive)
2,O=C(Nc1ccc(Cl)cc1C(=O)Nc1ccncc1)c1ccco1,-1.84% (inactive)
3,CCNC(=O)CC(=O)Nc1ccccc1C(=O)O,-5.95% (inactive)
4,COCCOC(=O)c1[nH]c2c(c1C)C(=O)CC(c1ccc(N(C)C)cc1)C2 (stereo not given),-6.16% (inactive)
5,CCOC(=O)c1ccccc1NC(=O)N1CCn2c(C)ccc2C1CC (stereo not given),-4.46% (inactive)
6,COc1ccc2[nH]c(=O)c(CN(C(=O)c3cccnc3)c3ccccc3OC)cc2c1,-6% (inactive)
7,CC(=O)Nc1ccc(S(=O)(=O)Nc2nc3n(n2)C(c2ccccc2)CC(=O)N3)cc1 (stereo not given),-7.7% (inactive)
8,CCOC(=O)CC1=C(C(=O)OCC)C(c2ccc(C)o2)C(C#N)=C(N)O1 (stereo not given),0.65% (inactive)
9,COc1ccc(S(=O)(=O)N2CCOCC2)cc1C(=O)Nc1cc(C)on1,-3.42% (inactive)
10,COC(=O)c1ccccc1NC(=O)C1CC(=O)N(c2ccccc2)C1 (stereo not given),-6.27% (inactive)
11,Cn1c(SCC(N)=O)nnc1C1CCN(S(=O)(=O)c2ccccc2C(F)(F)F)CC1,-7.03% (inactive)
12,C=CCc1cc(OC)ccc1OCC(O)CN1CCN(c2ccc(OC)cc2)CC1 (stereo not given),0.13% (inactive)
13,O=C(Nc1nnc(COc2ccc(F)cc2)s1)c1cccs1,-6.93% (inactive)
14,CC(C)(C)n1nnnc1CN1CCC(NC(=O)NC2CCCCC2)CC1,-5.53% (inactive)
15,C=CCn1c(Cc2cccs2)nnc1SCC(=O)Nc1ccc(OC)c(OC)c1,-5.06% (inactive)
16,CC(C)(C)c1cc(C(=S)N2CCN(CCO)CC2)cc(C(C)(C)C)c1O,-6.13% (inactive)
17,COc1cccc(-c2nnc3sc(-c4ccc(C)cc4)nn23)c1,-5.92% (inactive)
18,O=C(CSc1ncn[nH]1)c1ccco1,-1.56% (inactive)
19,Cc1ccccc1C(=O)Nc1c(C(=O)N2CCCC2)cnn1-c1ccccc1,-7.7% (inactive)
20,CCCS(=O)(=O)Nc1c(C(=O)O)[nH]c2ccccc12,-5.13% (inactive)

row,SMILES,inhibition
1,CCOC(=O)Nc1sc(=S)n(C)c1C,-3.95% (inactive)
2,CC1(C)C(=O)Nc2ccccc2N1C(=O)COC(=O)Cn1cnc2ccccc2c1=O,-3.55% (inactive)
3,O=C(CNC(=O)c1ccccc1C(=O)O)c1ccccc1,2.6% (inactive)
4,Cc1ccc(F)cc1NC(=O)Cc1nn(C)c(=O)c2ccccc12,-0.66% (inactive)
5,CCN1CCN(C(=O)c2ccc3c(=O)n(C4CCCC4)c(=S)[nH]c3c2)CC1,7.37% (inactive)
6,O=C(NC1CCS(=O)(=O)C1)N1CCCCC1 (stereo not given),-5.92% (inactive)
7,COc1ccc(NC(=O)CCCN2C(=O)C3C4C=CC(C4)C3C2=O)c(OC)c1 (stereo not given),-5% (inactive)
8,COc1ccc(S(=O)(=O)N(C)c2ccc(C(=O)N3CCOCC3)cc2)cc1,-0.92% (inactive)
9,Cc1cccc(NC(=O)Cn2c(=O)n(C)c3ccccc32)c1,-3.33% (inactive)
10,CC1(C)Cc2c(sc3ncnc(N)c23)CO1,-7.47% (inactive)
11,Cn1c(=O)c(-c2ccccc2)nn2c3ccccc3nc12,-7.03% (inactive)
12,COc1cccc(NC(=O)NC2(C(F)(F)F)Oc3ccccc3O2)c1,-5.07% (inactive)
13,COc1ccc2nc3oc(C(=O)NC4CCN(Cc5ccccc5)CC4)cc3cc2c1,-2.76% (inactive)
14,Cc1ccc(S(=O)(=O)N2CCN(C(=O)CN3C(=O)NC4(CCOc5ccccc54)C3=O)CC2)cc1 (stereo not given),4.08% (inactive)
15,O=S(=O)(c1cccc2nsnc12)N1CCN(c2ncccn2)CC1,-7.16% (inactive)
16,Cc1ccc(C(=O)N2CCCC(c3nc4c(nnn4Cc4ccccc4)c(=O)[nH]3)C2)cc1 (stereo not given),-3.08% (inactive)
17,O=C(C1CCN(S(=O)(=O)Cc2ccccc2)CC1)N1CCN(c2ncccn2)CC1,-0.39% (inactive)
18,CCOc1ncccc1C(=O)OCC(=O)Nc1ncc(C(F)(F)F)cc1Cl,-1.58% (inactive)
19,O=C(Cn1ccc2ccccc2c1=O)Nc1ccc2c(c1)OCO2,1.49% (inactive)
20,Cn1nnnc1SCC(=O)NCc1ccco1,1.2% (inactive)
